# In publication PMC10214531:
# Molecular target: Guanine nucleotide-binding protein G(I)/G(S)/G(T) subunit beta-1 (UniProt P62873)
# Test: cross-link between two proteins; cross-linking mass spectrometry
substance,measurement,value
"Guanine nucleotide-binding protein G(I)/G(S)/G(O) subunit gamma-2, P59768",listed as a hit,yes
